The campaign covered roughly 220,000 compounds. About 910 (0.41%) were called active. The list comes from a sample in which actives are over-represented; it also holds similar structures and randomly drawn compounds. Potency and affinity values are given separately. A number with no mark means an inactive call.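 The calls were made as follows: active = primary inhibition above the hit cutoff, then over 50% inhibition at one or more dose response concentrations (cut at about 23% in these data, passing the limit was not always enough); inconclusive = conflicting primary data, or primary hits not chosen for dose response; inactive = low primary inhibition, or under 50% at every dose.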

As a reminder, the inhibition is the drop in the measured response relative to a control, in per cent.

The assay deals with Aminopeptidase N (Plasmodium falciparum (isolate 3D7)) (UniProt O96935). Description: malaria alanyl aminopeptidase activity blockers – biochemical, fluorogenic H-Leu-NHMec substrate, 1536-well (AID 1445).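 Also: plate controls were DMSO full reaction for no effect and no enzyme background for full effect.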 The note with it: recombinant M1AAP, H-Leu-NHMec fluorogenic kinetic assay; at 30 µM, active compounds read high unless noted.
Chain of Aminopeptidase N (Plasmodium falciparum (isolate 3D7)) (O96935 whole entry, looked up): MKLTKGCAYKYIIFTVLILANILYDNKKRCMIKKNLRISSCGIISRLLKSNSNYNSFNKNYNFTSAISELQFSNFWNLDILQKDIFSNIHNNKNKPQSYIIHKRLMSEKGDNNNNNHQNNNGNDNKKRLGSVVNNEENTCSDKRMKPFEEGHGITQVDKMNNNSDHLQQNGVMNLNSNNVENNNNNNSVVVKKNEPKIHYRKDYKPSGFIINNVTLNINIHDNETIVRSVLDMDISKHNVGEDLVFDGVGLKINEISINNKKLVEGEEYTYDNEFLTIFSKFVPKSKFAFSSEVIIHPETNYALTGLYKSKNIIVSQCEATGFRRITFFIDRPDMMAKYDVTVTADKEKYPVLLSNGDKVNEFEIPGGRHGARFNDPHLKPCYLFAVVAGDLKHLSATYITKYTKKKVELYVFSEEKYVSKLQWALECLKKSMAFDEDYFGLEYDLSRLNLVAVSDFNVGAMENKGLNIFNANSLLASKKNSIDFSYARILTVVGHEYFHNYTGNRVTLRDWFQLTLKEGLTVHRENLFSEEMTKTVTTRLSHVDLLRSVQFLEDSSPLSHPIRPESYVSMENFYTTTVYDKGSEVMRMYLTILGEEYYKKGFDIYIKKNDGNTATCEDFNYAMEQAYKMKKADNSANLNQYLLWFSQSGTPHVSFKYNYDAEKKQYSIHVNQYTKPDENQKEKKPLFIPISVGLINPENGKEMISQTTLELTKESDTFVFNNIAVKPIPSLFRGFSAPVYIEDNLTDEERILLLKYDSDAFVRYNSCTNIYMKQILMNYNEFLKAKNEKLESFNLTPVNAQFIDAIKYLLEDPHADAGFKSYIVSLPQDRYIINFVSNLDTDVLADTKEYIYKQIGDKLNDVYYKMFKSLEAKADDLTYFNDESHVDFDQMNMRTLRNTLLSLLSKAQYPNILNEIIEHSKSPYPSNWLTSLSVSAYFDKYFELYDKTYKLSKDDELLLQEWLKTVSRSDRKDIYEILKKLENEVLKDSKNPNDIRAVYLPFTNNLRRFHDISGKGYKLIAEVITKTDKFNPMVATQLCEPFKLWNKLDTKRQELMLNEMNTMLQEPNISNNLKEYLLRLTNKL
Take `COC(=O)c1ccc(Sc2ccc(C)cc2)c(N)c1`: the inhibition was 11.3%.
The value for `O=C1Nc2ccc(F)cc2C12Nc1ccccc1-c1nnc(SCc3ccccc3Cl)nc1O2` (stereo not drawn) was 14.4%; that for `O=C(O)c1ccccc1-c1nc2ccccc2[nH]1` was 0.23%.
The figure for `Cn1c(SCC(=O)Nc2nccs2)nnc1C12CC3CC(CC(C3)C1)C2` is 6.61%.
For the compound `Cc1ccc(-c2nnn(CC(=O)N(Cc3ccco3)C(C(=O)NC3CCCC3)c3cccs3)n2)o1` (stereo not drawn), the inhibition is 0.46%.
As for `Cc1cc(NS(=O)(=O)c2ccc(Nc3nc(-c4sc(N)nc4C)cs3)cc2)no1`, the inhibition was 17.9%.
The value for `CCN(CC)Cc1oc(CO)cc(=O)c1O` was 5.8%.
The value for `CCOC(=O)C/C(C)=N\Nc1nc(-c2ccccc2)cs1` was 1.35%; that for `Cc1cccc(C)c1-n1c(C)cc(/C=N/NC(=O)CSc2ncccn2)c1C` was 4.32%; that for `O=C(CN1CCN(c2ccccc2)CC1)Nc1nnc(-c2ccccc2)s1` was -5.83%.
Regarding `CC(c1cccs1)N(Cc1ccco1)C(=S)Nc1ccc(F)c(Cl)c1` (stereo not drawn), the inhibition is 4.95%.
The figure for `c1ccc(-c2nc(NCc3ccco3)c3oc4ccccc4c3n2)cc1` is 11.9%; for `O=C(Nc1ccc2c(c1)OCO2)C1CCN(S(=O)(=O)c2cccs2)CC1` it is 3.56%; for `C=C(C)COc1ccc2c(C)c(CC(=O)OC)c(=O)oc2c1C` it is 13.3%.
For the compound `O=C(NCc1cccnc1)C(=O)NCC(c1ccco1)N1CCOCC1` (stereo not drawn), the inhibition was 11.1%.
The value for `COc1ccccc1CNC(=O)C1CCCN(S(=O)(=O)c2cnc[nH]2)C1` (stereo not drawn) was 23.9% (active); that for `C/C(CC(=O)Nc1ccccc1)=N\NC(=O)COc1ccc(C)cc1Br` was 2.81%; that for `COc1cc(/C=N/NC(=O)C2c3ccccc3Oc3ccccc32)ccc1O` was 3.49%.
The figure for `O=C1NCC(COCc2ccco2)O1` (stereo not drawn) is -4.49%; for `NNC(=O)CSc1nnnn1-c1ccccc1` it is -3.57%.
The figure for `O=C(N/N=C/c1ccc(Sc2ccccn2)o1)c1cc2ccccc2cc1O` is 33%; for `CC1(C)CC(=O)C(C=NCCN2CCN(C(=O)c3ccc(Br)cc3)CC2)=C(O)C1` it is 2.26%; for `Brc1c(CSc2nncn2-c2ccccc2)nc2ncccn12` it is 9.69%.
For `CC(=O)c1ccc(NC(=O)CSc2nnc(-c3ccco3)c(-c3ccco3)n2)cc1`, the inhibition was 9.65%.
The value for `Cc1ccc(S(=O)(=O)NN2C(=O)/C(=C/c3ccccn3)SC2=S)cc1` was 17.4%; that for `COc1cc(/C=N/Nc2nc3ccccc3s2)cc([N+](=O)[O-])c1O` was 32.1%; that for `CSc1ncc(Cl)c(C(=O)Nc2nnc(SC)s2)n1` was 12.7%.
The figure for `COc1ccc(/C=N/NC(=O)c2ccccc2O)cc1Cn1cc([N+](=O)[O-])cn1` is 5.5%.

The record behind these values is PubChem BioAssay AID1445 (SRMLSC, 2008).
